From PubChem BioAssay (NCATS) come the findings set out here.

The target of test [1] is Rap guanine nucleotide exchange factor 3 (Homo sapiens) (UniProt O95398). Nature of the test: Confirmatory qHTS for antagonist of cAMP-regulated guanine nucleotide exchange factor 3 (EPAC1) (AID 1645880). Further: nearly all actives have a fitted effect of over 55% in size. Further: potency means the concentration at half of the fitted maximal effect.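 On activity, negative = inhibition: plate controls were DMSO only for no effect and full effect of the ATA control for full effect.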 Particulars: EPAC1 Rap1B-BODIPY-GDP exchange, fluorescence; activity, negative = inhibition: at 115 µM (top of the series). The gist of the method:
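Nucleotide exchange uses 100 nM EPAC1, 250 nM RAP1B-BODIPY-GDP and 50 uM GDP, with compounds in a concentration-titration series. After 5 min at room temperature, fluorescence (480 nm ex/540 nm em) is read every 5 min for 30 min. Data are normalized to control ATA and DMSO.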
A general note: qHTS replaces the single test concentration by a dilution series.

For test [2] the target is unchanged. Nature of the test: Confirmatory qHTS for agonist of cAMP-regulated guanine nucleotide exchange factor 3 (EPAC1) (AID 1645881).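 Further: EPAC1 catalysed release of BODIPY-GDP from Rap1B seen as fluorescence loss; 100% = effect of cAMP agonist control; nearly all actives have a fitted effect of over 75% in size.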
In test [3] the target is Rap guanine nucleotide exchange factor 4 (Homo sapiens) (UniProt Q8WZA2). Nature of the test: Confirmatory qHTS for agonist of cAMP-regulated guanine nucleotide exchange factor 4 (EPAC2) (AID 1645884).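 Further: nucleotide exchange releases bodipy-GDP from Rap1 and this lowers its fluorescence; on the % scale 0 is the no-effect control and ±100 the full control effect; nearly all actives have a fitted effect of over 65% in size.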
Chain of Rap guanine nucleotide exchange factor 4 (Homo sapiens) (Q8WZA2 whole entry, looked up): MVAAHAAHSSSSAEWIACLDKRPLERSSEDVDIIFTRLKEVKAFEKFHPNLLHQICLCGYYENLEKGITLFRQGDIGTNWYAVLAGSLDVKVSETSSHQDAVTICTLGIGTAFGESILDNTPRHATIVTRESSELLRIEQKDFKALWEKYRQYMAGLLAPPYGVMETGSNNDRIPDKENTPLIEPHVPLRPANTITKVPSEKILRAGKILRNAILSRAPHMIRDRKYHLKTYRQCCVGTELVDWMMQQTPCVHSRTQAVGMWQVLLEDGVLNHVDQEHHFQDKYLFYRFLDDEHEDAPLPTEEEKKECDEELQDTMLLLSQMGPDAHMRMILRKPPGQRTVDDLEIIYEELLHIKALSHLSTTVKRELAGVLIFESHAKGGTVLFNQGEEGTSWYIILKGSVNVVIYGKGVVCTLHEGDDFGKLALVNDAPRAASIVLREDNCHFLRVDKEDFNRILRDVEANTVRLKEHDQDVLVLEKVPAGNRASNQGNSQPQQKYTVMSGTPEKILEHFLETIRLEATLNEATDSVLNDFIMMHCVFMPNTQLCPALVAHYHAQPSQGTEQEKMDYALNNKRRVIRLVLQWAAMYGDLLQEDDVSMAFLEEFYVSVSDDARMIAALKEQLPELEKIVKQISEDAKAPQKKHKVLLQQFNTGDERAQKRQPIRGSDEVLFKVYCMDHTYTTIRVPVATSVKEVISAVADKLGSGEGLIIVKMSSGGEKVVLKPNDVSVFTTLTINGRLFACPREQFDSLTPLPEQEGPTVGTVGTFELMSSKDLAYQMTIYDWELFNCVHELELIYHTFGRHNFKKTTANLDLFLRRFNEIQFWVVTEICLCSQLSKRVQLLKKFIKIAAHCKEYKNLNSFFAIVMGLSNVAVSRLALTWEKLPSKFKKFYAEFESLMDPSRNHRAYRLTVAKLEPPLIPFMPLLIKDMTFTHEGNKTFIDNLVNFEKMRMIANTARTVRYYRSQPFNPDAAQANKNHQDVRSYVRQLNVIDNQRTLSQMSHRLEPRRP
Test [4] shares this target. Nature of the test: Confirmatory qHTS for antagonist of cAMP-regulated guanine nucleotide exchange factor 4 (EPAC2) (AID 1645885). Further: on the % scale 0 is the no-effect control and ±100 the full control effect; nearly all actives have a fitted effect of over 25% in size.
For test [5], the target named is Rap guanine nucleotide exchange factor 3 (Homo sapiens) (UniProt O95398). Nature of the test: Counterscreen qHTS for antagonist of cAMP-regulated guanine nucleotide exchange factor 3 (EPAC1) (AID 1645888).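 Further: fluorescence loss as bound BODIPY-GDP is released from Rap1B; % of control where 0% means no effect.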 In short, it runs like this:
(§1)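 Rap1B–BODIPY-GDP (250 nM) with 50 uM GDP; compounds pin-transferred to 9.74 nM–152 uM final (activator) or from 7.32 nM upwards (inhibitor). Fluorescence Ex/Em 480/540 nm read at 5 and 30 min, then after adding cAMP or buffer, at room temperature.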
A general note: A counterscreen serves to expose hits that act by an unwanted route or on another target.

The target is the same in test [6]. As to the kind of experiment: Counterscreen qHTS for agonist of cAMP-regulated guanine nucleotide exchange factor 3 (EPAC1) (AID 1645889). Further: % of control where 0% means no effect; nearly all actives have a fitted effect of over 40% in size. The gist of the method: as §1
In test [7] the target is Catechol O-methyltransferase (Homo sapiens) (UniProt P21964). Nature of the test: Confirmatory Screen for Target Class Profiling of Small Molecule Inhibitors of Methyltransferases (AID 1745852; calls by dose curve; further: potency means the concentration at half of the fitted maximal effect). Particulars: MTase-Glo luminescence, SAH detection, recombinant enzyme; measured here: COMT max response; stronger effect = lower value.
Chain of Catechol O-methyltransferase (Homo sapiens) (P21964 whole entry, looked up): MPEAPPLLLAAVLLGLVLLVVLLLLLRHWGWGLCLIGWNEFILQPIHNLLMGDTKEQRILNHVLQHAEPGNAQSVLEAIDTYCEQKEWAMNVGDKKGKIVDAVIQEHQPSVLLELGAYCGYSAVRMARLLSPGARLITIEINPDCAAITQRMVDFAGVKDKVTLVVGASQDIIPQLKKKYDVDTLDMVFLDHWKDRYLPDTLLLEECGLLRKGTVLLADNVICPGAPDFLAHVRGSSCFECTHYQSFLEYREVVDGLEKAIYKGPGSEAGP
Test [8] has as its target Guanidinoacetate N-methyltransferase (Homo sapiens) (UniProt Q14353). The description is as above. Particulars: activity change, negative = inhibition: at 57.3 µM (top of the series) unless noted.
Test [9] addresses Nicotinamide N-methyltransferase (Homo sapiens) (UniProt P40261). The description is as above. As to conditions: MTase-Glo luminescence, SAH detection, recombinant enzyme; measured here: NNMT max response; stronger effect = lower value.
Test [10] concerns the target Phenylethanolamine N-methyltransferase (Homo sapiens) (UniProt P11086). The test is described as above. Particulars: MTase-Glo luminescence, SAH detection, recombinant enzyme; measured here: PNMT max response; stronger effect = lower value.
The nature of test [11]: AP1 Signaling Pathway (AID 357; active means well fitted curve in either direction with a large enough effect, not every such curve was filed as active; further: on the % scale 0 is the no-effect control and ±100 the full control effect). As to conditions: ME-180 (cervical carcinoma) AP-1-bla reporter, EGF-induced, beta-lactamase ratio, 5 h; at 7.69 µM (top of the series) unless noted. In short, it runs like this: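 A ratiometric CCF4 readout (405 nm excitation; 460 and 530 nm emission) quantified AP-1-driven beta-lactamase in ME-180 cells after 5 h with compound and EC50 EGF; AC50 values were derived for activators and inhibitors.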

Test [12] is described as follows: NFAT Signaling Pathway (AID 444; active means well fitted curve in either direction with a large enough effect, not every such curve was filed as active;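 further: carbachol stimulus at about its EC50 of 1 µM final; on the % scale 0 is the no-effect control and ±100 the full control effect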). Particulars: Jurkat NFAT-bla M1, carbachol, beta-lactamase ratio, 5 h; at 7.69 µM (top of the series) unless noted. In short, it runs like this:
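Jurkat cells with NFAT-driven β-lactamase reporter and co-expressed M1 receptor, stimulated with carbachol (final 1 uM, ~EC50), compound titration, 5 h at 37 °C. CCF4 loaded 1 h at RT; 460/530 nm ratio gave %activity and AC50.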

The nature of test [13]: Stat Signaling Pathway (AID 446; active means well fitted curve in either direction with a large enough effect, not every such curve was filed as active;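 further: ME-180 cervical cancer cells given 40 pM IL-6 alongside compound; SIE-controlled beta-lactamase reporter measured as 460/530 nm FRET emission ratio; on the % scale 0 is the no-effect control and ±100 the full control effect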). The gist of the method:
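ME-180 cells carrying a SIE-driven beta-lactamase reporter are stimulated with 40 pM IL-6 for 5 h at 37C in the presence of compound. The 460/530 nm FRET substrate ratio is read after 2.5 h at RT. Data are normalised to 300 pM IL-6 and to 125 nM JAK inhibitor controls.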

Test [14] concerns the target Glucocorticoid receptor (Homo sapiens) (UniProt P04150). Nature of the test: GR-GFP Redistribution (AID 450;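 active means compounds whose dose series gives a full or clear partial fitted curve of increased nuclear translocation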; further: potency means the concentration at half of the fitted maximal effect). Particulars: U2OS GR-GFP nuclear translocation, laser cytometry, 2 h.
Test [15] can be described thus: qHTS for Inhibitors of the vitamin D receptor (VDR): Hit Validation using a Texas Red Assay (AID 602201). Further: on the % scale 0 is the no-effect control and ±100 the full control effect. The gist of the method: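 Fluorescence polarization with 1.5 uM VDR-LBD, LG19078 and 7 nM Texas Red (final). After 2 hours at ambient temperature, read at Ex 595 nm/Em 615 nm.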
Test [16] can be described thus: qHTS Assay for Inhibitors of Fructose-1,6-bisphosphate Aldolase from Giardia Lamblia: Mammalian cellular toxicity (AID 2786).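 Further: compound exposure lasted 48 h before reading; on the % scale 0 is the no-effect control and ±100 the full control effect; nearly all actives have a fitted effect of over 60% in size.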 In short, it runs like this:
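CHO cells seeded at 250 cells/well with pin-tool-added compound, incubated 48 h at 37 °C, 5% CO2. Viability read as ATP content by ATPlite luminescence after 20 min.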

In test [17] the target is Fructose-bisphosphate aldolase (Giardia intestinalis (strain ATCC 50803 / WB clone C6)) (UniProt A8B2U2). As to the kind of experiment: qHTS Assay for Inhibitors of Fructose-1,6-bisphosphate Aldolase from Giardia Lamblia: Primary screen confirmation (AID 2787).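 Further: aldolase product measured through coupled diaphorase step turning resazurin into fluorescent resorufin; on the % scale 0 is the no-effect control and ±100 the full control effect; nearly all actives have a fitted effect of over 45% in size.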 In short, it runs like this:
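Confirmation of primary hits by qHTS up to 57.5 uM final compound. Enzyme at 40 nM with 30 uM ZnCl2, 10 min RT pre-incubation, then substrate/coupling/resorufin-forming detection mix for 20 min before fluorescence read at 525/598 nm.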

In test [18] the target is Fructose-bisphosphate aldolase A (Oryctolagus cuniculus) (UniProt P00883). Nature of the test: qHTS Assay for Inhibitors of Fructose-1,6-bisphosphate Aldolase from Giardia Lamblia: Rabbit FBPA Selectivity (AID 2794). Further: on the % scale 0 is the no-effect control and ±100 the full control effect; nearly all actives have a fitted effect of over 60% in size. The gist of the method: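 Concentration-response qHTS with rabbit FBPA: 10 min RT compound–coupling enzyme preincubation; reaction started by substrate plus AmpLite Red detection; fluorescence at 525/598 nm after 20 min. Final compound range up to 57.5 uM.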
Chain of Fructose-bisphosphate aldolase A (Oryctolagus cuniculus) (P00883 whole entry, looked up): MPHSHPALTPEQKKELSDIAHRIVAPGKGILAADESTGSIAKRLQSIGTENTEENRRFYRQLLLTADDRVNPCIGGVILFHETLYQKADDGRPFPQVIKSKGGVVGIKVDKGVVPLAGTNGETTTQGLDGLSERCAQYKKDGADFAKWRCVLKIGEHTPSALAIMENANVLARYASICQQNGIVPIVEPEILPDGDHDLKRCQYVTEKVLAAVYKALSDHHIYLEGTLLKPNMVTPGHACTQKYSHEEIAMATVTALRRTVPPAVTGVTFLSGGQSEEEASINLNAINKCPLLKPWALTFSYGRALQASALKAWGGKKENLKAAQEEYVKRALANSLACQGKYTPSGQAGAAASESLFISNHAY

The nature of test [19]: qHTS Assay for Inhibitors of Fructose-1,6-bisphosphate Aldolase from Giardia Lamblia: Coupling assay counterscreen confirmation (AID 2795). Further: on the % scale 0 is the no-effect control and ±100 the full control effect; nearly all actives have a fitted effect of over 55% in size. In short, it runs like this:
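Concentration-response counterscreen (up to 57.5 uM final) of aldolase-screen hits against coupling enzymes only. Substrate, coupling system and AmpLite Red were added after a 10 min RT preincubation; fluorescence was taken 20 min later at 525/598 nm.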

Records with an inconclusive call do not appear. The list shows a part of the results. The source made the active and inactive calls. Unless noted, the call rests on the fitted dose curve; in most records, active means well fitted curve in the direction sought with a large enough effect; inconclusive means small, poorly fitted or top-dose-only effect, or another doubt; inactive means no such curve, though single readings can be large; an effect the other way counts as inactive or inconclusive. Bounds are passed on as bounds.

Chain of Rap guanine nucleotide exchange factor 3 (Homo sapiens) (O95398 whole entry, looked up): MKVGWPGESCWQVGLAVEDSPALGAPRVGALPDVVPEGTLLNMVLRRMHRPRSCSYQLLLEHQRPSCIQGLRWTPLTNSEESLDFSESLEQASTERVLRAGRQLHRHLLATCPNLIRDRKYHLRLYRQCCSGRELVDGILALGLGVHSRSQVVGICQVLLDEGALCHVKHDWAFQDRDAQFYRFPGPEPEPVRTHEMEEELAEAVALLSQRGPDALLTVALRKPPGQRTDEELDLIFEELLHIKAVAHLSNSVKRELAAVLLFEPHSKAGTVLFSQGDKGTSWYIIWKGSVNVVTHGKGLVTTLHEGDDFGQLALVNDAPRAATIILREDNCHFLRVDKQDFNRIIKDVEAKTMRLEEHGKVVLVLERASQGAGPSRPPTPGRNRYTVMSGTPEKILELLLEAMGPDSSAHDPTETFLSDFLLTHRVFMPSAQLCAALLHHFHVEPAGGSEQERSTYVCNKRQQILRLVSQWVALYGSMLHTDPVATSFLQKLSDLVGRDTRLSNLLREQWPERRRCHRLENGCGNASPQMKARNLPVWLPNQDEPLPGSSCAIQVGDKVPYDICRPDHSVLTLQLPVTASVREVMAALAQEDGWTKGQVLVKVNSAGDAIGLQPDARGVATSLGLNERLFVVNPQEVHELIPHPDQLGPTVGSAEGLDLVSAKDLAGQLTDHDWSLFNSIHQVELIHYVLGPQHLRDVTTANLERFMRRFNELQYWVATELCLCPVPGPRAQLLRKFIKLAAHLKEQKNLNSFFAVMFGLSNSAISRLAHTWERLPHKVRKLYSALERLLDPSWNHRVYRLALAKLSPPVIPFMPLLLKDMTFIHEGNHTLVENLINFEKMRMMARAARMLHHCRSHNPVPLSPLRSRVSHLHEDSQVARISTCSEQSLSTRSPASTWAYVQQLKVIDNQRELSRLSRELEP
Chain of Glucocorticoid receptor (Homo sapiens) (P04150 whole entry, looked up, the tested form may be a part): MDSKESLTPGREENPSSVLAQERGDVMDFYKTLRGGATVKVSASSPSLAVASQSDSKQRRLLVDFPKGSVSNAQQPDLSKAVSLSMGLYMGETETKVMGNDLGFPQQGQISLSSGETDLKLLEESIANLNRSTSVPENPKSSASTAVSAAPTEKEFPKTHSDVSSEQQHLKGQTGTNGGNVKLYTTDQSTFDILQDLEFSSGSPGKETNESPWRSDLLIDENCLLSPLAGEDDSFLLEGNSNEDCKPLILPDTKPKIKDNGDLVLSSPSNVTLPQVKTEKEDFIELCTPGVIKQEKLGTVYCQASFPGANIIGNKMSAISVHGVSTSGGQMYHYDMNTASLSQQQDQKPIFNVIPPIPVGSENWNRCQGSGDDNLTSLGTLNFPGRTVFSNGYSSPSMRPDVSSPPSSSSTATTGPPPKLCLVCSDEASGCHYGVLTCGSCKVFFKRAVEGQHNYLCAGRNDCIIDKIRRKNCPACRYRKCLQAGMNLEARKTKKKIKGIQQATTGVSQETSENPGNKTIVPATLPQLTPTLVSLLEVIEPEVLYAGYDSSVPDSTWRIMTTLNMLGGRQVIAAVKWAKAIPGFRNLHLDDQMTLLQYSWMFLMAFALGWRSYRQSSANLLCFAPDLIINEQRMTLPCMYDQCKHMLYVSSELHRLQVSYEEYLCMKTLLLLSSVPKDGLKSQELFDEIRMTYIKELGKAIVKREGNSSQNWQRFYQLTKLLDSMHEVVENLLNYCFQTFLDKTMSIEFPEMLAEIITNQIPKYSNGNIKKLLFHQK
Chain of Phenylethanolamine N-methyltransferase (Homo sapiens) (P11086 whole entry, looked up): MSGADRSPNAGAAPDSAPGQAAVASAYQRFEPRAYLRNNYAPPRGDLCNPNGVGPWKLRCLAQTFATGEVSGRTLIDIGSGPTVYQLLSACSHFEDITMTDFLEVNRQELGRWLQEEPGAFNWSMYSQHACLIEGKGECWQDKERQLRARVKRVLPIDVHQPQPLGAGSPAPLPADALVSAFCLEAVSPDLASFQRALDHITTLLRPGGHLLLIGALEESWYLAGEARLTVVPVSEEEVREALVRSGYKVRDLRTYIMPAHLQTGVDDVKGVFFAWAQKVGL
Chain of Nicotinamide N-methyltransferase (Homo sapiens) (P40261 whole entry, looked up): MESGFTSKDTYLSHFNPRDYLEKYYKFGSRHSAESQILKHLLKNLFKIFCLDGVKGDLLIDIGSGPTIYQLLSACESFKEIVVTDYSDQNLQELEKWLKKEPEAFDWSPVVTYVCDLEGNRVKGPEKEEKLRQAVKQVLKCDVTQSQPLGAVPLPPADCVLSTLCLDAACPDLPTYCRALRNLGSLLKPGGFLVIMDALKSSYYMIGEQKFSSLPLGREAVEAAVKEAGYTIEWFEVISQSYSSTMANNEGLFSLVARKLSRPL
Chain of Fructose-bisphosphate aldolase (Giardia intestinalis (strain ATCC 50803 / WB clone C6)) (A8B2U2 whole entry, looked up): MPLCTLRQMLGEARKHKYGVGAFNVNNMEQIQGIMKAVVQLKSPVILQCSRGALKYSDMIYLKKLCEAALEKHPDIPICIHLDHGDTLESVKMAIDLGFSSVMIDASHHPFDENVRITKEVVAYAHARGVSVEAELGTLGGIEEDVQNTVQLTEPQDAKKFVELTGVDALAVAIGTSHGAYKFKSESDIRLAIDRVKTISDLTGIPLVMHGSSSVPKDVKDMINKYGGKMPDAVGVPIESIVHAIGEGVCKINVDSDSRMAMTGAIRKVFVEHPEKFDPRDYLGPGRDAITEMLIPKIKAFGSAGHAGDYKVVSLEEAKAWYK

Take `CCCc1cc2c(-c3ccccc3)cc(=O)oc2cc1OCc1ccc(C(=O)O)o1`: the Potency is 75.7 µM (active) in test [1] and 24.1 µM (active) in [8]. Moreover, the Potency result in test [2], in test [3], in test [4], in [5] and in test [6] was “inactive” throughout. Also, the activity in test [7] is -44.4%; in test [9], -57.8%; in test [10], -42%.
As to `COC(=O)c1cc(Br)c(=O)n(Cc2ccc3c(c2)OCO3)c1`, the activity change, negative = inhibition was -2.94% [at 17.2 µM] (inactive) in test [11], 2.18% [at 17.2 µM] (inactive) in test [12] and 5.45% [at 30.8 µM] (inactive) in [5]. For the same compound, the outcome in [13] was “inactive”. In test [14], the Potency was > 20.6 µM (inactive). The Potency result in test [1], in [2] and in test [4] was “inactive” each time. Moreover, the activation is -3.61% [at 17.1 µM, percent relative to cAMP agonist control] (inactive) in test [3] and 2.16% [at 30.8 µM] (inactive) in [6].
Turning to `CC(=O)NNC(=O)c1sc(=S)n2c1[nH]c(=O)c1sccc12`, the Potency in [1] was 37.9 µM (active). In addition, the Potency result in test [2], in [3], in test [4], in test [5] and in [6] was “inactive” throughout.
For the compound `CC1=NOC(=O)/C1=C\c1ccc(-c2ccccc2Br)o1`, the Potency entry in [15], in test [2], in [3], in test [4], in test [5] and in test [6] was “inactive” throughout. For the same compound, the Potency in test [1] is 21.3 µM (active).
As to `CCCc1nc2ccccc2c(=O)n1/N=C/c1ccc(O)c(O)c1`, the outcome in [16], in [17], in [18] and in test [19] was “inactive” throughout. For the same compound, the Potency entry in test [1], in [2], in [3], in [4], in test [5] and in test [6] was “inactive” in each case.
